Measurements reported in PubChem BioAssay.
Calls of active or inactive are those of the source. Unless noted, how the calls were made is not given here.

Assays:
[1] = circadian clock period modulators, cell-based, LOPAC library, luminescence reporter (AID 2774); settings: circadian reporter cells, at 7 µM, actives lie on both sides;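 further: values are relative to mean of DMSO wells on each plate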
[2] = system: Hepatitis C virus NS3 helicase; test: HCV NS3 helicase inhibitors, primary screen, biochemical, fluorescence polarization, LOPAC1280 library (AID 687035; in the data active means inhibition above about 37%); settings: Purified HCV NS3 helicase, Cy5-dT15 ssDNA binding fluorescence polarization; stronger effect = higher value; concentration not given here
[3] = Cy5 fluorescence quenching or enhancement artefacts, artefact control for HCV NS3 helicase inhibitor project, biochemical, LOPAC1280 (AID 687037); settings: Cy5-DNA-NS3h complex fluorescence interference counterscreen
[4] = sensitizers of A549 cells to miR-34 induction, primary screen, imaging, A549 dox-inducible miR-34, nuclei and caspase counts (AID 1347080;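 active means compounds whose cell count with miR-34 switched on is under 0.7 times the count with it off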); settings: A549 miR-34 inducible, Hoechst nuclei count, 48 h
[5] = phospholipid biosynthesis inhibitors in animal cells, primary screen, cell-based, LOPAC library, screen 4 (AID 1347384); settings: phospholipid biosynthesis inhibition screen, at 10 µM
[6] = viability rescue of complex I mutant cybrids, primary screen, cell-based, galactose medium, ATP luminescence (AID 1645843;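 active means z-score of at least 1.8 in each of two replicates, scored against plate mean and spread of sample wells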;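 further: positive z means more ATP and so rescue of galactose-driven cybrid death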); settings: complex I mutant cybrid cells, 72 h, stronger effect = higher value
[7] = stronger effect = lower value, cell number ratio, induced over uninduced
[8] = measured here: relative caspase fold change +Dox/-Dox
[9] = measured here: total cells with miR-34 induction, stronger effect = lower value
[10] = measured here: total cells without miR-34 induction

Nc1ccc(CCNc2ncnc3c2ncn3C2OC(CO)C(O)C2O)cc1 (stereo unspecified)
period change [1]: 0.215 h (inactive)
inhibition [2]: -1% (inactive)
fluorescence ratio (interference) [3]: 1 (inactive)
fold change [4, 7]: 1.01 (inactive)
fold change [4, 8]: 1.75
cell count [4, 9]: 10600
cell count [4, 10]: 10500
outcome [5]: inactive
z-score [6]: 0.795 (inactive)

CC(N)=NCCCC[C@@H](N)C(=O)O
period change [1]: 0.055 h (inactive)
inhibition [2]: -4% (inactive)
fluorescence ratio (interference) [3]: 0.9 (inactive)
fold change [4, 7]: 1.08 (inactive)
fold change [4, 8]: 1.26
cell count [4, 9]: 11400
cell count [4, 10]: 10600
outcome [5]: inactive
z-score [6]: 0.39 (inactive)

COc1cccc(OC)c1OCCNCC1CSc2ccccc2O1 (stereo unspecified)
period change [1]: 0.065 h (inactive)
inhibition [2]: 0% (inactive)
fluorescence ratio (interference) [3]: 1 (inactive)
fold change [4, 7]: 1.03 (inactive)
fold change [4, 8]: 1.19
cell count [4, 9]: 7530
cell count [4, 10]: 7340
outcome [5]: inactive
z-score [6]: -1.31 (inactive)

CNc1cc(NS(=O)(=O)c2ccc(N)cc2)nc(NC)n1
period change [1]: -0.065 h (inactive)
inhibition [2]: -3% (inactive)
fluorescence ratio (interference) [3]: 1 (inactive)
fold change [4, 7]: 1.09 (inactive)
fold change [4, 8]: 0.965
cell count [4, 9]: 9150
cell count [4, 10]: 8390
outcome [5]: inactive
z-score [6]: 0.695 (inactive)

COc1cc(C(O)C(=O)O)ccc1O (stereo unspecified)
period change [1]: 0.03 h (inactive)
inhibition [2]: -2% (inactive)
fluorescence ratio (interference) [3]: 1 (inactive)
fold change [4, 7]: 0.986 (inactive)
fold change [4, 8]: 1.43
cell count [4, 9]: 10600
cell count [4, 10]: 10700
outcome [5]: inactive
z-score [6]: -0.02 (inactive)

CC(N)(Cc1ccc(O)cc1)C(=O)O (stereo unspecified)
period change [1]: -0.14 h (inactive)
inhibition [2]: -1% (inactive)
fluorescence ratio (interference) [3]: 0.9 (inactive)
fold change [4, 7]: 1 (inactive)
fold change [4, 8]: 0.646
cell count [4, 9]: 9440
cell count [4, 10]: 9440
outcome [5]: inactive
z-score [6]: 1.32 (inactive)

O=C(O)C1CN(CCCP(=O)(O)O)CCN1 (stereo unspecified)
period change [1]: 0.255 h (inactive)
inhibition [2]: 1% (inactive)
fluorescence ratio (interference) [3]: 1 (inactive)
fold change [4, 7]: 0.99 (inactive)
fold change [4, 8]: 1.52
cell count [4, 9]: 10000
cell count [4, 10]: 10100
outcome [5]: inactive
z-score [6]: 0.45 (inactive)

Nc1ncnc2c1ncn2C1CCCC1
period change [1]: 0.035 h (inactive)
inhibition [2]: -6% (inactive)
fluorescence ratio (interference) [3]: 0.9 (inactive)
fold change [4, 7]: 1.02 (inactive)
fold change [4, 8]: 2.13
cell count [4, 9]: 10400
cell count [4, 10]: 10200
outcome [5]: inactive
z-score [6]: -0.07 (inactive)

C=CCN1CCc2c(cc(O)c(O)c2Cl)C(c2ccccc2)C1 (stereo unspecified)
period change [1]: 0.25 h (inactive)
inhibition [2]: -4% (inactive)
fluorescence ratio (interference) [3]: 1 (inactive)
fold change [4, 7]: 1.02 (inactive)
fold change [4, 8]: 1.32
cell count [4, 9]: 7830
cell count [4, 10]: 7660
outcome [5]: inactive
z-score [6]: -0.925 (inactive)

Cc1nc(N=Nc2ccc(C(=O)O)cc2)c(COP(=O)(O)O)c(C=O)c1O
period change [1]: -0.16 h (inactive)
inhibition [2]: 43% (active)
fluorescence ratio (interference) [3]: 1 (inactive)
fold change [4, 7]: 1.04 (inactive)
fold change [4, 8]: 0.656
cell count [4, 9]: 10100
cell count [4, 10]: 9680
outcome [5]: inactive
z-score [6]: 0.49 (inactive)

NC(=O)C(=O)O
period change [1]: 0.025 h (inactive)
inhibition [2]: -7% (inactive)
fluorescence ratio (interference) [3]: 0.9 (inactive)
fold change [4, 7]: 1.05 (inactive)
fold change [4, 8]: 1.23
cell count [4, 9]: 10900
cell count [4, 10]: 10300
outcome [5]: inactive
z-score [6]: 0.585 (inactive)

CC(N)=O
period change [1]: -0.19 h (inactive)
inhibition [2]: 0% (inactive)
fluorescence ratio (interference) [3]: 0.9 (inactive)
fold change [4, 7]: 1.08 (inactive)
fold change [4, 8]: 1.34
cell count [4, 9]: 10600
cell count [4, 10]: 9870
outcome [5]: inactive
z-score [6]: 1.1 (inactive)

CC(C)C[C@H](NC(=O)[C@H](O)[C@H](N)Cc1ccccc1)C(=O)O
period change [1]: -0.01 h (inactive)
inhibition [2]: -2% (inactive)
fluorescence ratio (interference) [3]: 1 (inactive)
fold change [4, 7]: 1.02 (inactive)
fold change [4, 8]: 0.988
cell count [4, 9]: 10100
cell count [4, 10]: 9920
outcome [5]: inactive
z-score [6]: 0.245 (inactive)

Cn1ccnc1
period change [1]: 0.39 h (inactive)
inhibition [2]: -2% (inactive)
fluorescence ratio (interference) [3]: 0.9 (inactive)
fold change [4, 7]: 1.1 (inactive)
fold change [4, 8]: 0.769
cell count [4, 9]: 11100
cell count [4, 10]: 10000
outcome [5]: inactive
z-score [6]: 0.675 (inactive)

CC(=O)C(C)=O
period change [1]: -0.125 h (inactive)
inhibition [2]: -3% (inactive)
fluorescence ratio (interference) [3]: 1 (inactive)
fold change [4, 7]: 1.06 (inactive)
fold change [4, 8]: 0.938
cell count [4, 9]: 10100
cell count [4, 10]: 9490
outcome [5]: inactive
z-score [6]: 0.23 (inactive)

Cn1cc(C(F)(F)F)nc1-c1ccc(OCC(O)CNCCOc2ccc(O)c(C(N)=O)c2)cc1 (stereo unspecified)
period change [1]: -0.065 h (inactive)
inhibition [2]: 0% (inactive)
fluorescence ratio (interference) [3]: 1 (inactive)
fold change [4, 7]: 0.893 (inactive)
fold change [4, 8]: 1.45
cell count [4, 9]: 9830
cell count [4, 10]: 11000
outcome [5]: inactive
z-score [6]: -0.695 (inactive)

CCNC(=O)[C@H]1O[C@@H](n2cnc3c(N)nc(NCCc4ccc(CCC(=O)O)cc4)nc32)C(O)[C@H]1O (stereo partly specified)
period change [1]: 0.1 h (inactive)
inhibition [2]: 0% (inactive)
fluorescence ratio (interference) [3]: 1 (inactive)
fold change [4, 7]: 0.963 (inactive)
fold change [4, 8]: 1.23
cell count [4, 9]: 9660
cell count [4, 10]: 10000
outcome [5]: inactive
z-score [6]: 0.485 (inactive)

Nn1nnc2ccccc21
period change [1]: -0.155 h (inactive)
inhibition [2]: -1% (inactive)
fluorescence ratio (interference) [3]: 1 (inactive)
fold change [4, 7]: 1.06 (inactive)
fold change [4, 8]: 1.77
cell count [4, 9]: 10600
cell count [4, 10]: 9990
outcome [5]: inactive
z-score [6]: 0.305 (inactive)

Cn1c(=O)c2c(nc(/C=C/c3cccc(Cl)c3)n2C)n(C)c1=O
period change [1]: 0.15 h (inactive)
inhibition [2]: -2% (inactive)
fluorescence ratio (interference) [3]: 1 (inactive)
fold change [4, 7]: 1.03 (inactive)
fold change [4, 8]: 1.2
cell count [4, 9]: 9630
cell count [4, 10]: 9370
outcome [5]: inactive
z-score [6]: 1.26 (inactive)
